# From PMC7862700, “An all-to-all approach to the identification of sequence-specific readers for epigenetic DNA modifications on cytosine”
# Columns and labels:
# Assay in all cases: DAPPL (digital affinity profiling via proximity ligation, sequencing); 10 mM Tris-HCl pH 7.5, 50 mM NaCl, 1 mM DTT, 4% glycerol, room temperature, 30 min; GST-TFs on glutathione beads, 16-mer random dsDNA library, 0.1% formaldehyde crosslink after washing; high values mean tight binding
# FLI1 = target: T1, FLI1 (Homo sapiens, UniProt Q01543 1-452); details: protein: recombinant; tags: N-terminal GST; dsDNA, one strand shown
# T1 sequence: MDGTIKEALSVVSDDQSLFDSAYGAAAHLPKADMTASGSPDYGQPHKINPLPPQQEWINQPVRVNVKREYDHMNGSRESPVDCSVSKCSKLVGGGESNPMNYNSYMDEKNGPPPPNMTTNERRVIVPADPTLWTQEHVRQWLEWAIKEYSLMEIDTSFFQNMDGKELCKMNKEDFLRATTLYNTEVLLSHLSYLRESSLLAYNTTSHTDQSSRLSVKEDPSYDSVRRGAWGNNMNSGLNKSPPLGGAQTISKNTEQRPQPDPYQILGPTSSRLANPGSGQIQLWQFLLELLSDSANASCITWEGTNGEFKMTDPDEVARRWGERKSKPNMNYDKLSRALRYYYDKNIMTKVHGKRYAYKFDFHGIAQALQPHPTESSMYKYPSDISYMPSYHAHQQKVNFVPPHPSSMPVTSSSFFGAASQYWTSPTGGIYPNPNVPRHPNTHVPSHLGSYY
# Procedure, shortened: (§1)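 GST fusions of human transcription factors were expressed in yeast and captured with glutathione beads. Once given DNA barcodes and pooled alongside a tag-only sample, they were incubated for 30 min at room temperature with 200 nmole of a random double-stranded 16-mer DNA library in Tris/NaCl/DTT/glycerol buffer, then washed, crosslinked (0.1% formaldehyde), proximity-ligated, PCR-amplified and sequenced on an Illumina NextSeq500. The binding signal of each hexamer is its read frequency for a factor divided by its frequency for the tag-only sample.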
# ELK1 = target: T2, ELK1 (Homo sapiens, UniProt P19419 1-428); details: protein: recombinant; tags: N-terminal GST; dsDNA, one strand shown
# T2 sequence: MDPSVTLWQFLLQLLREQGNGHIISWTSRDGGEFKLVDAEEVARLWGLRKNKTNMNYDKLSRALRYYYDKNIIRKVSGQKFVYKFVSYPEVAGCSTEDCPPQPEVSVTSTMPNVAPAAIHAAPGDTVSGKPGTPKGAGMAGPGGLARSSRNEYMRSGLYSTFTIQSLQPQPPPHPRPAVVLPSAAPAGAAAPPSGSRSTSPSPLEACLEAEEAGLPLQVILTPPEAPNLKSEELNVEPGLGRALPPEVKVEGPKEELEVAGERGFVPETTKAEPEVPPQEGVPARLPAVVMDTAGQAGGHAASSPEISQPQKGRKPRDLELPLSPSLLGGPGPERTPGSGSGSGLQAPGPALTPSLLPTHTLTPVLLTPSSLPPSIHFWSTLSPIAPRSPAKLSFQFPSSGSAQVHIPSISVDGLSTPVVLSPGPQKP
# Procedure, shortened: as §1
# GABPA = target: T3, GABPA (Homo sapiens, UniProt Q06546 1-454); details: protein: recombinant; tags: N-terminal GST; dsDNA, one strand shown
# T3 sequence: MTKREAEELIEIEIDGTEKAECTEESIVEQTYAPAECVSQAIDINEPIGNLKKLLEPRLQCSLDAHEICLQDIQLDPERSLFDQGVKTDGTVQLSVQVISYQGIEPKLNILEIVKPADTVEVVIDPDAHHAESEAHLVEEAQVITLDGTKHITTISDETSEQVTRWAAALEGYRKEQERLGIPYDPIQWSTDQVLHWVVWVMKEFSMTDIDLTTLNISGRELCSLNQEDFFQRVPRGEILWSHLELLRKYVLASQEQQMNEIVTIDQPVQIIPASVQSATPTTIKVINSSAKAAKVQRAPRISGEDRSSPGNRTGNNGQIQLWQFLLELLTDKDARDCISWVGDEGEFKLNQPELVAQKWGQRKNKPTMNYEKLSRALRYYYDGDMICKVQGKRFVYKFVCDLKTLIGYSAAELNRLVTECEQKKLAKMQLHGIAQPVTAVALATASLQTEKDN
# Procedure, shortened: as §1
# ERG = target: T4, ERG (Homo sapiens, UniProt P11308 1-479); details: protein: recombinant; tags: N-terminal GST; dsDNA, one strand shown
# T4 sequence: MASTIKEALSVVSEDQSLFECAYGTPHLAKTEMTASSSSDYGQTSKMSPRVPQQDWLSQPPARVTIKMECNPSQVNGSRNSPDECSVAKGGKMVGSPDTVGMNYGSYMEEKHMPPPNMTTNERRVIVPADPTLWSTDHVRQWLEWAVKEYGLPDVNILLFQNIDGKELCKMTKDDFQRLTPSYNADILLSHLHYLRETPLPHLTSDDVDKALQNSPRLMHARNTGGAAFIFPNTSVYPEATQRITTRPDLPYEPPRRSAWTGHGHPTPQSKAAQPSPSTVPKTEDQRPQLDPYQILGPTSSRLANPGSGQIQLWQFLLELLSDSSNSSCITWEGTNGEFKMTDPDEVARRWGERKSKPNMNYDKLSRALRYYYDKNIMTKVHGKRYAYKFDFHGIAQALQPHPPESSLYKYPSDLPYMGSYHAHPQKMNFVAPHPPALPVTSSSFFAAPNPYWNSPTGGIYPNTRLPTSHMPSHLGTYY
# Procedure, shortened: as §1
# ELF1 = ELF1 (Homo sapiens, UniProt P32519 1-619); details: protein: recombinant; tags: N-terminal GST; dsDNA, one strand shown
# Sequence of ELF1 (P32519 whole entry): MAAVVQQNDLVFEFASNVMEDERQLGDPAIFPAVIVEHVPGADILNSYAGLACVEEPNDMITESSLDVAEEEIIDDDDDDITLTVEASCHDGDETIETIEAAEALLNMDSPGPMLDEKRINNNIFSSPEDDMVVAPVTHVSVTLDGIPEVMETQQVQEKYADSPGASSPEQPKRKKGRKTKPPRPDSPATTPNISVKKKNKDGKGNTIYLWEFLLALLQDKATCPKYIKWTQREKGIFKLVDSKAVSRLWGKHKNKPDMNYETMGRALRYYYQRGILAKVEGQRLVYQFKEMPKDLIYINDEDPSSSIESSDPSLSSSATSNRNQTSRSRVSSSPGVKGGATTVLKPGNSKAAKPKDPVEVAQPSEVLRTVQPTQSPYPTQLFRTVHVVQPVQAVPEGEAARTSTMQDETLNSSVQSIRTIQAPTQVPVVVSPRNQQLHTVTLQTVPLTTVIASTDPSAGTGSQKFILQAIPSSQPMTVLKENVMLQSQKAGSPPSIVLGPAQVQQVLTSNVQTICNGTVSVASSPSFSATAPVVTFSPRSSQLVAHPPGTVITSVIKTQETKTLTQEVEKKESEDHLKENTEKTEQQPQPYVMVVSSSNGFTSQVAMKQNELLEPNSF
# Procedure, shortened: as §1
# EHF = target: T5, EHF (Homo sapiens, UniProt Q9NZC4 1-300); details: protein: recombinant; tags: N-terminal GST; dsDNA, one strand shown
# T5 sequence: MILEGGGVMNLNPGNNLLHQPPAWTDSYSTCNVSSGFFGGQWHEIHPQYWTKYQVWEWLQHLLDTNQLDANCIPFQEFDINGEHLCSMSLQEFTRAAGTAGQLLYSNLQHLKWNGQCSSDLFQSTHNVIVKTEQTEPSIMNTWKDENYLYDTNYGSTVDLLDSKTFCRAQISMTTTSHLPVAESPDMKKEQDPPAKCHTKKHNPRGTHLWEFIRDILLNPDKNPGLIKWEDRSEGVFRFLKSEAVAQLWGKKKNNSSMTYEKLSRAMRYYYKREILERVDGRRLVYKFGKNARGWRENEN
# Procedure, shortened: as §1
# SPI1 = SPI1 (Homo sapiens, UniProt P17947 1-270); details: protein: recombinant; tags: N-terminal GST; dsDNA, one strand shown
# Procedure, shortened: as §1
# SPIB = SPIB (Homo sapiens, UniProt Q01892 1-262); details: protein: recombinant; tags: N-terminal GST; dsDNA, one strand shown
# Sequence of SPIB (Q01892 whole entry): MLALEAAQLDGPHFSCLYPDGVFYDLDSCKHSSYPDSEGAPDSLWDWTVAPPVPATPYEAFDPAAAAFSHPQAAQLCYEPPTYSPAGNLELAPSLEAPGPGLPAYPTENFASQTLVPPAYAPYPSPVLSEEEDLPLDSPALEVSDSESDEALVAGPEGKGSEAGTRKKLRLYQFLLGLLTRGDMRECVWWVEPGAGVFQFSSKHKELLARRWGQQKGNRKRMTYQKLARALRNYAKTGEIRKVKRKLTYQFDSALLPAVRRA
# Procedure, shortened: as §1
# ELK3 = target: T6, ELK3 (Homo sapiens, UniProt P41970 1-407); details: protein: recombinant; tags: N-terminal GST; dsDNA, one strand shown
# T6 sequence: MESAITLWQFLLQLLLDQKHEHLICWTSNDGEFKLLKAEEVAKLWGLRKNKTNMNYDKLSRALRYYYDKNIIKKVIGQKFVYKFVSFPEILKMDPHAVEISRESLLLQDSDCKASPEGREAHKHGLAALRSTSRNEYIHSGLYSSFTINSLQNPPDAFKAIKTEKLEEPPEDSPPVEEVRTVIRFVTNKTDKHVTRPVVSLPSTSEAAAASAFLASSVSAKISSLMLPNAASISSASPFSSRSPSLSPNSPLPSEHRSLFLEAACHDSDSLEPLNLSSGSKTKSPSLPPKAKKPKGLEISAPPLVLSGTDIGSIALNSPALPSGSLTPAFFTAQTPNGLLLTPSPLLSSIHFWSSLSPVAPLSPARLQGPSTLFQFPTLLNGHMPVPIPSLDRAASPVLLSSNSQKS
# Procedure, shortened: as §1
# FEV = target: T7, FEV (Homo sapiens, UniProt Q99581 1-238); details: protein: recombinant; tags: N-terminal GST; dsDNA, one strand shown
# T7 sequence: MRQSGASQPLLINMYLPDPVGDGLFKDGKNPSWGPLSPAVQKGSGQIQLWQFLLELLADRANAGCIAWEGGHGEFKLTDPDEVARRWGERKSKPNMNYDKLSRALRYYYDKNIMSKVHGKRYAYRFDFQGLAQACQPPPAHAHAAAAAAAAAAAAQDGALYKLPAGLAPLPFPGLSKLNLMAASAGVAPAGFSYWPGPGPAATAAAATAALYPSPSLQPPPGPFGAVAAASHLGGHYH
# Procedure, shortened: as §1
# ETV5 = ETV5 (Homo sapiens, UniProt P41161 1-510); details: protein: recombinant; tags: N-terminal GST; dsDNA, one strand shown
# Sequence of ETV5 (P41161 whole entry): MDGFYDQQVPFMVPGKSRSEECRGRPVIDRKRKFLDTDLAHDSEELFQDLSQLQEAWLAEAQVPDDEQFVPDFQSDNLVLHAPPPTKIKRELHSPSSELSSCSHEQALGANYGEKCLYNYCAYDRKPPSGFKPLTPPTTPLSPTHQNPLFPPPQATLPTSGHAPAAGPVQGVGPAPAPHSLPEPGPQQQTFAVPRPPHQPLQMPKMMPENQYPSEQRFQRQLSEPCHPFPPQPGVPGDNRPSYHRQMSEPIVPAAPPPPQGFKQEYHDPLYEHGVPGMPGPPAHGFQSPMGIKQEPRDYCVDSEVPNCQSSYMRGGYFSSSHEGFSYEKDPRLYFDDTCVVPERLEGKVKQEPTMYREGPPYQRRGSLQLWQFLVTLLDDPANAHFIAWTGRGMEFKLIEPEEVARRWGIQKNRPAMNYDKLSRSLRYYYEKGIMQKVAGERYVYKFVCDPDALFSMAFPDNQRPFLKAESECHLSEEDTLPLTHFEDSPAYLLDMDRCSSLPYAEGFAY
# Procedure, shortened: as §1
# HSF1 = HSF1 (Homo sapiens, UniProt Q00613 1-529); details: protein: recombinant; tags: N-terminal GST; chain copies: 3; dsDNA, one strand shown
# Sequence of HSF1 (Q00613 whole entry): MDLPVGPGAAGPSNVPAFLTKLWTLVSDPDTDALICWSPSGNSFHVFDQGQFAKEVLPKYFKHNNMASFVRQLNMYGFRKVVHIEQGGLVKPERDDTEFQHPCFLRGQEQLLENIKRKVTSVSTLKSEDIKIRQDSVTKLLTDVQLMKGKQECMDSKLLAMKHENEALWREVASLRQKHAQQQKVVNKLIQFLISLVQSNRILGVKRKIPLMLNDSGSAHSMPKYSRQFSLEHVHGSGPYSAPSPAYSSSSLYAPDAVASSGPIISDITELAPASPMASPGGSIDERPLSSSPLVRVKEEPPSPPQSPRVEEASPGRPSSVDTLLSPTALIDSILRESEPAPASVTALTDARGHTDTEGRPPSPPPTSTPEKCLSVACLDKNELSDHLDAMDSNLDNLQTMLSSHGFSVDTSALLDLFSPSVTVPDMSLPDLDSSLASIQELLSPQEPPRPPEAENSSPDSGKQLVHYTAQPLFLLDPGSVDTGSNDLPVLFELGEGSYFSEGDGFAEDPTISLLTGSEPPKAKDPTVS
# Procedure, shortened: as §1
# SPIC = target: T8, SPIC (Homo sapiens, UniProt Q8N5J4 1-248); details: protein: recombinant; tags: N-terminal GST; dsDNA, one strand shown
# T8 sequence: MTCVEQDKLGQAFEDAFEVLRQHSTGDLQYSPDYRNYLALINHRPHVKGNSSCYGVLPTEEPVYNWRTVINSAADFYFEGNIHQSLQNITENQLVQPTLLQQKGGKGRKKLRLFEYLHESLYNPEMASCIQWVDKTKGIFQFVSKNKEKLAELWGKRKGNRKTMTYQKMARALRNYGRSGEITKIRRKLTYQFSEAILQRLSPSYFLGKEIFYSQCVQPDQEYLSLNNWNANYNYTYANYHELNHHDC
# Procedure, shortened: as §1
# ELF4 = ELF4 (Homo sapiens, UniProt Q99607 1-663); details: protein: recombinant; tags: N-terminal GST; dsDNA, one strand shown
# Sequence of ELF4 (Q99607 whole entry): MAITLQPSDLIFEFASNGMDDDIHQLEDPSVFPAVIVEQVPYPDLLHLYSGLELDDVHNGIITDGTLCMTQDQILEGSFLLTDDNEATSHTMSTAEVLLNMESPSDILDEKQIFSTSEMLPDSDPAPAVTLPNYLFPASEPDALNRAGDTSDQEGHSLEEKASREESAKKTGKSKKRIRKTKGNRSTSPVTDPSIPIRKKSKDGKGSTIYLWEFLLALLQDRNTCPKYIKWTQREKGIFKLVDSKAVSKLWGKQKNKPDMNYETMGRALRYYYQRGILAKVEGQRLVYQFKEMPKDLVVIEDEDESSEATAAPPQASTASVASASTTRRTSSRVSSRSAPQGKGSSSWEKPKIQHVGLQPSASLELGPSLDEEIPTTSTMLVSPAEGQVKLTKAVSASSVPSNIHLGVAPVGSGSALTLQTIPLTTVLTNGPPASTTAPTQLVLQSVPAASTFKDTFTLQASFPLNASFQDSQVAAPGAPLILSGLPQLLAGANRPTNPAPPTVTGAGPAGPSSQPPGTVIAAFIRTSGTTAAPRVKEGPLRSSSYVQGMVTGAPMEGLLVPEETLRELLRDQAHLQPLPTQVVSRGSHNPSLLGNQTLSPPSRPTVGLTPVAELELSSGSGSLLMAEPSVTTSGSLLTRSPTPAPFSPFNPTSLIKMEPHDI
# Procedure, shortened: as §1
# ELK4 = target: T9, ELK4 (Homo sapiens, UniProt P28324-2 1-405); details: protein: recombinant; tags: N-terminal GST; dsDNA, one strand shown
# T9 sequence: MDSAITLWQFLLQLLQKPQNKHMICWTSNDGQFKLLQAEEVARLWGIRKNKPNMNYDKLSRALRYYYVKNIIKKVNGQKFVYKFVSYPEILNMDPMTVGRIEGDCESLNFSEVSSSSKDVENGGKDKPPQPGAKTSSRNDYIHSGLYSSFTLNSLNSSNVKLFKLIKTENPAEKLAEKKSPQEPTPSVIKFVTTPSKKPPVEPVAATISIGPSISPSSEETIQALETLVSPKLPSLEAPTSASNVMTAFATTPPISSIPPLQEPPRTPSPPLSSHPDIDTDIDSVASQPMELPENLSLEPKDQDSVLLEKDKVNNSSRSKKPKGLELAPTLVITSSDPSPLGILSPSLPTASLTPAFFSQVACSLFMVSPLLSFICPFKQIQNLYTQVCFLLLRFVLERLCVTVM
# Procedure, shortened: as §1
# ETV2 = target: T10, ETV2 (Homo sapiens, UniProt O00321 1-342); details: protein: recombinant; tags: N-terminal GST; dsDNA, one strand shown
# T10 sequence: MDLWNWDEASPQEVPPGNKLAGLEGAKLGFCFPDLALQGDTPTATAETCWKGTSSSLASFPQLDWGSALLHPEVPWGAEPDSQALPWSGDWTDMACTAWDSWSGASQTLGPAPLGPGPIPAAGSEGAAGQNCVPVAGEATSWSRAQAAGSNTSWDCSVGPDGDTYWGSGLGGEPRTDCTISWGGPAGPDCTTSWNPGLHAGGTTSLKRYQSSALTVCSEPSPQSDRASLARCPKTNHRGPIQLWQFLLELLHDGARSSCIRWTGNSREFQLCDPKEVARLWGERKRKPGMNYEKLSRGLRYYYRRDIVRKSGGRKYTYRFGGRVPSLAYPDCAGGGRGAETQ
# Procedure, shortened: as §1
# ELF3 = target: T11, ELF3 (Homo sapiens, UniProt P78545 1-371); details: protein: recombinant; tags: N-terminal GST; dsDNA, one strand shown
# T11 sequence: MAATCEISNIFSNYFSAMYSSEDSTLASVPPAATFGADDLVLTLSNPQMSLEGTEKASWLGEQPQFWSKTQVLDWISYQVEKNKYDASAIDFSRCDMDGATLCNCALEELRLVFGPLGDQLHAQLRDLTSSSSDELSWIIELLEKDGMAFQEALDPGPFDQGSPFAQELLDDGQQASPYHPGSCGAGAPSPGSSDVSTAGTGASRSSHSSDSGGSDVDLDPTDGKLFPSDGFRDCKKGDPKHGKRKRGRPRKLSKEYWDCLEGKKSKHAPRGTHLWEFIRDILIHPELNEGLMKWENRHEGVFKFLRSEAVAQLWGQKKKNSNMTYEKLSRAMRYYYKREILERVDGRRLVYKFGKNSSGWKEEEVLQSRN
# Procedure, shortened: as §1
# CRX = CRX (Homo sapiens, UniProt O43186 1-299); details: protein: recombinant; tags: N-terminal GST; dsDNA, one strand shown
# Sequence of CRX (O43186 whole entry): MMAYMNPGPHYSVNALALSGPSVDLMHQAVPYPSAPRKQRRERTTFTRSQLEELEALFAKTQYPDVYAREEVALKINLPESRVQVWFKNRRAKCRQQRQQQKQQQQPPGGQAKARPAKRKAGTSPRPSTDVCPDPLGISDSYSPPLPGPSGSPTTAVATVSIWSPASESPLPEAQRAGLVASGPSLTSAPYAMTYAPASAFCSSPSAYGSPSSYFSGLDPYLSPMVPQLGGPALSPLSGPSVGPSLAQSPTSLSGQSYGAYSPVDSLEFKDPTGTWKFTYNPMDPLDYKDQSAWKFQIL
# Procedure, shortened: as §1
# ETV1 = ETV1 (Homo sapiens, UniProt P50549 1-477); details: protein: recombinant; tags: N-terminal GST; dsDNA, one strand shown
# Sequence of ETV1 (P50549 whole entry): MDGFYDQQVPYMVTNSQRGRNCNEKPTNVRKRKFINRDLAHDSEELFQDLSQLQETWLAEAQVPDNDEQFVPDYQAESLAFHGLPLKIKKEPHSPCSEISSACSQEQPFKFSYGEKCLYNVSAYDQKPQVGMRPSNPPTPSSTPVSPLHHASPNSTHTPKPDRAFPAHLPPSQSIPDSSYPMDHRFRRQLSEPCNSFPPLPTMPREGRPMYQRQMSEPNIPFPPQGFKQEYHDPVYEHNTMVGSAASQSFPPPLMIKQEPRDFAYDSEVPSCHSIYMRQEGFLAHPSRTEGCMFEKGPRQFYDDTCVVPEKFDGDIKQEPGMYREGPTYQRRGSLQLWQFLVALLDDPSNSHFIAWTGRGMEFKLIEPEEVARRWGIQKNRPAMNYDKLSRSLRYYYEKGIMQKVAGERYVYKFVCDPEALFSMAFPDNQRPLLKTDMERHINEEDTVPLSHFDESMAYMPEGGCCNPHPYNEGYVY
# Procedure, shortened: as §1
sequence,measurement,setting,value
CTTTAC,binding signal,FLI1,"1.24 fold enrichment (6-mer frequency, TF over GST control)"
same,binding signal,ELK1,"1.43 fold enrichment (6-mer frequency, TF over GST control)"
same,binding signal,GABPA,"1.51 fold enrichment (6-mer frequency, TF over GST control)"
same,binding signal,ERG,"1.31 fold enrichment (6-mer frequency, TF over GST control)"
same,binding signal,ELF1,"1.4 fold enrichment (6-mer frequency, TF over GST control)"
same,binding signal,EHF,"1.38 fold enrichment (6-mer frequency, TF over GST control)"
same,binding signal,SPI1,"1.4 fold enrichment (6-mer frequency, TF over GST control)"
same,binding signal,SPIB,"1.41 fold enrichment (6-mer frequency, TF over GST control)"
same,binding signal,ELK3,"1.47 fold enrichment (6-mer frequency, TF over GST control)"
same,binding signal,FEV,"1.31 fold enrichment (6-mer frequency, TF over GST control)"
same,binding signal,ETV5,"1.3 fold enrichment (6-mer frequency, TF over GST control)"
same,binding signal,HSF1,"1.37 fold enrichment (6-mer frequency, TF over GST control)"
same,binding signal,SPIC,"1.4 fold enrichment (6-mer frequency, TF over GST control)"
same,binding signal,ELF4,"1.45 fold enrichment (6-mer frequency, TF over GST control)"
same,binding signal,ELK4,"1.44 fold enrichment (6-mer frequency, TF over GST control)"
same,binding signal,ETV2,"1.41 fold enrichment (6-mer frequency, TF over GST control)"
same,binding signal,ELF3,"1.44 fold enrichment (6-mer frequency, TF over GST control)"
same,binding signal,CRX,"1.51 fold enrichment (6-mer frequency, TF over GST control)"
same,binding signal,ETV1,"1.3 fold enrichment (6-mer frequency, TF over GST control)"
